Test results taken from PubChem BioAssay (Tox21).
A number with no mark means an inactive call. Inconclusive results are not listed. Where a call stands in place of a potency, no number is given. Active and inactive are the calls of the source. Unless noted, calls follow the shape of the full dose curve.

Legend:
[1] = Nuclear factor erythroid 2-related factor 2/antioxidant responsive element (Nrf2/ARE) small molecule agonists: qHTS cell viability counter screen in human keratinocytes (AID 1919968; active = well fitted curve in the direction sought with a large enough effect in the repeat runs; an effect the other way counts as inactive or inconclusive; also: nearly all actives have a fitted effect of over 55% in size; also: potency is read from the fitted curve at half-maximal effect)
Method in brief: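 Cells of the KeratinoSens line were plated at 1,500 per well and left for 5 h before compound transfer from DMSO stocks. After a 23 h incubation (37 C, 5% CO2), CellTiter-Fluor was added. Signal was taken as fluorescence intensity 1 h later.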

[2] = biological target: Gonadotropin-releasing hormone receptor (Homo sapiens) (UniProt P30968); assay: Human gonadotropin-releasing hormone receptor (GnRHR) small molecule agonists, calcium flux assay in GnRHR-HEK293 cells (AID 1920063); also: nearly all actives have a fitted effect of over 35% in size
Method in brief: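 Compounds dissolved in DMSO are pin-transferred onto dye-loaded GnRHR-HEK293 cells, which were seeded 18 h before at 37 C/5% CO2. Calcium signal is read as fluorescence intensity at 1 s intervals for 3 min.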

[3] = biological target: KiSS-1 receptor (Homo sapiens) (UniProt Q969F8); assay: Human kisspeptin (KISS1R) small molecule agonists, calcium flux assay in KISS1R-HEK293 cells (AID 1920064; active = well fitted curve in the direction sought with a large enough effect in the repeat runs; an effect the other way counts as inactive or inconclusive)
Method in brief: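 Cell line: HEK293, stable human KISS1R. Dye loading 1 h at 37 C after 18 h culture. Read: kinetic fluorescence, 480/540 nm, 3 min at 1 s intervals.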

[4] = G protein-coupled receptor (GPCR) small molecule agonists, calcium flux assay: HEK293 wild type cell line counter screen (AID 1920065)
Method in brief: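 Tox21 10K compounds, 15 concentrations each in triplicate, pin-transferred in DMSO onto dye-loaded cells; kinetic read at 480/540 nm for 3 min, 1 s intervals.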

[5] = p53 small molecule agonists, cell-based qHTS assay with human liver microsomes: qHTS cell viability counter screen (AID 1963579); also: nearly all actives have a fitted effect of over 45% in size
Method in brief: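 Cytotoxicity counter screen: p53RE-bla, 4,000 cells/well; 5 h settle, 37 C/5% CO2; cpd + HLM 0.5 mg/mL + NADPH 0.5 mg/mL (final); 16 h, 37 C; CellTiter-Glo, 30 min RT, luminescence.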

[6] = p53 small molecule agonists, cell-based qHTS assay with rat liver microsomes: qHTS cell viability counter screen (AID 1963580); also: nearly all actives have a fitted effect of over 45% in size
Method in brief: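 Counter screen for cytotoxicity under metabolic activation: rat liver microsomes and NADPH, 0.5 mg/mL final each, added with compounds to p53RE-bla HCT-116 cells; 16 h at 37 C, then ATP luminescence read.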

[7] = p53 small molecule agonists, cell-based qHTS assay: qHTS cell viability counter screen (AID 1963581); also: nearly all actives have a fitted effect of over 45% in size
Method in brief: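 ATP content measured by luminescence in HCT-116 p53RE-bla cells treated 16 h at 37 C, same wells as the reporter screen.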

[8] = biological target: 5-hydroxytryptamine receptor 2A (Homo sapiens) (UniProt P28223); assay: 5-hydroxytryptamine receptor 2A (HTR2A) small molecule antagonists, cell-based qHTS assay (AID 1963586); also: nearly all actives have a fitted effect of over 45% in size
Method in brief: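 CHO cells stably expressing human HTR2A were plated for 18 h at 37 C, then loaded with calcium dye for 1 h. Compounds were preincubated 5 min at room temperature before DOI (4 nM solution) was added. Kinetic fluorescence was read for 3 min.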

[9] = biological target: 5-hydroxytryptamine receptor 2A (Homo sapiens) (UniProt P28223); assay: 5-hydroxytryptamine receptor 2A (HTR2A) small molecule agonists, cell-based qHTS assay (AID 1963587); also: nearly all actives have a fitted effect of over 30% in size
Method in brief: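 HTR2A-CHO cells, plated 18 h at 37 C/5% CO2, dye-loaded 1 h at 37 C; compounds in DMSO added by pin tool (agonist mode). Intracellular calcium flux read as kinetic fluorescence on FDSS over 2 min at 1 s intervals.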

[10] = biological target: Muscarinic acetylcholine receptor M1 (Homo sapiens) (UniProt P11229); assay: Cholinergic receptor muscarinic 1 (CHRM1) small molecule antagonists, cell-based qHTS assay (AID 1963588); also: nearly all actives have a fitted effect of over 40% in size
Method in brief: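 Compounds were tested at 15 concentrations in three independent runs. Dye-loaded CHRM1-CHO cells were exposed 5 min at room temperature before stimulation by acetylcholine added at 50nM. Intracellular calcium was read kinetically on FDSS for 3 min.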

[11] = biological target: Muscarinic acetylcholine receptor M1 (Homo sapiens) (UniProt P11229); assay: Cholinergic receptor muscarinic 1 (CHRM1) small molecule agonists, cell-based qHTS assay (AID 1963589); also: nearly all actives have a fitted effect of over 35% in size
Method in brief: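 Homogeneous fluorescence calcium flux, agonist mode. Human M1-expressing CHO cells; compound dosed at 15 concentrations, three independent runs; signal sampled every 1 sec.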

[12] = cAMP Responsive Elements (CRE) small molecule agonists, cell-based qHTS assay (AID 1963590)
Method in brief: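 HEK 293T cells stably bearing CRE-bla were plated at 2,000 cells per well and rested 18 h. Compounds, positive controls or DMSO were added for 3 h at 37 C. LiveBLAzer B/G substrate was then loaded for 2 h at room temperature.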

[13] = cAMP Responsive Elements (CRE) small molecule antagonists, cell-based qHTS assay (AID 1963591; active = well fitted inhibition curve with a large enough effect in the signal ratio in the repeat runs, not every such curve was filed as active; the % refers to the signal ratio)
Method in brief: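 First, CRE-bla HEK293T cells settled 18 h at 37 C. Next, compound and 0.25 uM final NKH477 were applied for 3 h. Last, LiveBLAzer B/G substrate was loaded for 2 h at room temperature.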

[14] = biological target: Beta-2 adrenergic receptor (Homo sapiens) (UniProt P07550); assay: Adrenergic beta2 receptor (ADRB2) small molecule antagonists, cell-based qHTS assay (AID 1963592); also: series mostly up to about 92 µM; nearly all actives have a fitted effect of over 50% in size
Method in brief: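 Assay format: CHO-ADRB2 cells, 18-20hr seeding at 37C/5% CO2, then compound plus 1nM isoproterenol agonist mix for 0.5hr RT. Homogeneous time-resolved fluorescence cAMP detection after 1hr, expressed as 665/615 nm ratio.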

[15] = biological target: D(2) dopamine receptor (Homo sapiens) (UniProt P14416); assay: Dopamine D2 receptor (DRD2) small molecule agonists, cell-based qHTS assay (AID 1963594); also: nearly all actives have a fitted effect of over 35% in size
Method in brief: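 HEK293 cells stably expressing DRD2 were cultured 24 h at 37 C, then given Ro20-1724 (0.1 mM final) and compounds for 10 min at room temperature. NKH477 (200nM) was then added for 30 min. cAMP was read by HTRF.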

[16] = biological target: D(2) dopamine receptor (Homo sapiens) (UniProt P14416); assay: Dopamine D2 receptor (DRD2) small molecule antagonists, cell-based qHTS assay (AID 1963595; active = well fitted inhibition curve with a large enough effect in the signal ratio in the repeat runs, with a control signal flat; the % refers to the signal ratio)
Method in brief: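 Cells were plated and grown for 24 h at 37 °C. Ro20-1724 (0.1 mM final) went in first, then compound for 10 min. NKH477 (200 nM) with quinpirole (12 nM) followed for 30 min at RT, then HTRF detection reagents for 1 h.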

[17] = biological target: Beta-2 adrenergic receptor (Homo sapiens) (UniProt P07550); assay: Adrenergic beta2 receptor (ADRB2) small molecule agonists, cell-based qHTS assay (AID 1963593);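 also: CHO cells stably overexpressing human ADRB2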
Method in brief: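 CHO cells stably over-expressing ADRB2 were plated overnight at 37C, then dosed with compounds plus a stimulation mix containing 100uM IBMX and 25uM Ro-20-1724 for 0.5hr at room temperature. cAMP was measured by HTRF competition, 1hr.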

[18] = p53 small molecule agonists, cell-based qHTS assay (AID 1963582; active = well fitted activation curve with a large enough effect in the signal ratio in the repeat runs, not every such curve was filed as active; the % refers to the signal ratio)
Method in brief: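 16 h compound exposure (37 C) of p53 response element–bla cells, preceded by 5 h recovery at 37 C/5% CO2; read-out via LiveBLAzer B/G FRET substrate, 2 h RT, fluorescence intensity.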

Sequence of 5-hydroxytryptamine receptor 2A (Homo sapiens) (P28223 whole entry, looked up): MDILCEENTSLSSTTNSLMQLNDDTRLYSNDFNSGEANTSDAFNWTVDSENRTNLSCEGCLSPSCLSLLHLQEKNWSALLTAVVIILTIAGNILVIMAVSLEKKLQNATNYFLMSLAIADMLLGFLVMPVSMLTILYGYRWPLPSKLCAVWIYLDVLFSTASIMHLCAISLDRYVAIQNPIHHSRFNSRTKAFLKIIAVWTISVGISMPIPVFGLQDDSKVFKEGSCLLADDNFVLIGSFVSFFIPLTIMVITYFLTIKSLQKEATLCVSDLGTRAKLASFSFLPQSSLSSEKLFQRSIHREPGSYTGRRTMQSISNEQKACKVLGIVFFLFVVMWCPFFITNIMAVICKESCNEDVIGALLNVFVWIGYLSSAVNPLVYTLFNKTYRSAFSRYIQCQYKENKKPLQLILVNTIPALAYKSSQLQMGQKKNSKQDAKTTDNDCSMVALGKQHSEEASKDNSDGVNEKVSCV
Sequence of KiSS-1 receptor (Homo sapiens) (Q969F8 whole entry, looked up): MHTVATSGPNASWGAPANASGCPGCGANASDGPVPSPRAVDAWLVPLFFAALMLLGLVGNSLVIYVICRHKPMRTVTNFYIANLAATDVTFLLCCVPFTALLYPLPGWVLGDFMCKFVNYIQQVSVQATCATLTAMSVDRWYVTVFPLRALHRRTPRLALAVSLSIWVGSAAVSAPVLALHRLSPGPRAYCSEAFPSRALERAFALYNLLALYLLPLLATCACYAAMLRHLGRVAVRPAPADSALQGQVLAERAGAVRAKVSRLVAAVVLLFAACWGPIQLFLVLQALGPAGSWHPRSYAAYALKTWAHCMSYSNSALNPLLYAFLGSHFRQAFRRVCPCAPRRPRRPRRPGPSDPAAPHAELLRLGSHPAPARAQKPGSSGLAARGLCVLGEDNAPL
Sequence of Muscarinic acetylcholine receptor M1 (Homo sapiens) (P11229 whole entry, looked up): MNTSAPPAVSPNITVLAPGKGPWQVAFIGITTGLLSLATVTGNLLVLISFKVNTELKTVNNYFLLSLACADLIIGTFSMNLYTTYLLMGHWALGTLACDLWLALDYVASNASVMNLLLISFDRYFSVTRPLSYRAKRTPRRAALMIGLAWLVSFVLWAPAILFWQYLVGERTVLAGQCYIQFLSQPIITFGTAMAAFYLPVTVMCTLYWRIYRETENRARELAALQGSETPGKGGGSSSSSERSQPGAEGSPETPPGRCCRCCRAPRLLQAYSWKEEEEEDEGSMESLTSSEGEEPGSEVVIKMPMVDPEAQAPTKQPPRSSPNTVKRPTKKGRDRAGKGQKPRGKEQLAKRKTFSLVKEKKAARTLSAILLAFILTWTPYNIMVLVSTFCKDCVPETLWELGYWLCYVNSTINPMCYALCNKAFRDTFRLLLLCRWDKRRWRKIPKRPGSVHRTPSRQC
Sequence of Beta-2 adrenergic receptor (Homo sapiens) (P07550 whole entry, looked up): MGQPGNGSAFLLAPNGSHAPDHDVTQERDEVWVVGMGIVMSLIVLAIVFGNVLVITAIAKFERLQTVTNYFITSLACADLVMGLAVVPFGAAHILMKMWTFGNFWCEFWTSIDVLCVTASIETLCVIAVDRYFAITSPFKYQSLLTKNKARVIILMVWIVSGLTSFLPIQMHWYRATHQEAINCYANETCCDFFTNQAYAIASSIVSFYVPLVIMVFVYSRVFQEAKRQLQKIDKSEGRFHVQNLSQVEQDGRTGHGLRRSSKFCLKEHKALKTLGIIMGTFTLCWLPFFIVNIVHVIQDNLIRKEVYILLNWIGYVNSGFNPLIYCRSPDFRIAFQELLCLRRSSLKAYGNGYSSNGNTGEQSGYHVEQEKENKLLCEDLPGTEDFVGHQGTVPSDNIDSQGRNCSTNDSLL
Sequence of D(2) dopamine receptor (Homo sapiens) (P14416 whole entry, looked up): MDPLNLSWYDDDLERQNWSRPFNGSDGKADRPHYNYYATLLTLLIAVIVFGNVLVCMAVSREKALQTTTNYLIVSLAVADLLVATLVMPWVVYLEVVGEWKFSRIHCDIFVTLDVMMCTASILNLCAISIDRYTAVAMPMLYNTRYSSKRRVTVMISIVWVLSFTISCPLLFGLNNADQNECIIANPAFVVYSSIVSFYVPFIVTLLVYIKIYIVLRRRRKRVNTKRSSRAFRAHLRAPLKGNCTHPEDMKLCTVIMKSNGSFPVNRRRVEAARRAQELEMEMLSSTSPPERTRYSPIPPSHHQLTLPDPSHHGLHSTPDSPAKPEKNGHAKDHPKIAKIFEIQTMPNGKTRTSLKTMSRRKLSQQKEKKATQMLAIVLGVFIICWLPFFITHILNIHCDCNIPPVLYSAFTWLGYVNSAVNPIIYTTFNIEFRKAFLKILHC
Sequence of Gonadotropin-releasing hormone receptor (Homo sapiens) (P30968 whole entry, looked up): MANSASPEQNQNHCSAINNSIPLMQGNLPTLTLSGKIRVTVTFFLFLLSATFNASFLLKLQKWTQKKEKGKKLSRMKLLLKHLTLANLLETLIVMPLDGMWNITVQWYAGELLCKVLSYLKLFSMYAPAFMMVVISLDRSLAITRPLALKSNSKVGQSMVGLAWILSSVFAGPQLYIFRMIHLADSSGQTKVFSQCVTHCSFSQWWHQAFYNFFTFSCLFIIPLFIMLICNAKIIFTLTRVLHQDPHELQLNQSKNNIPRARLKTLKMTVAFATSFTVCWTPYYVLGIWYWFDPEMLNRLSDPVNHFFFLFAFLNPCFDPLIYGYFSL

O=[N+]([O-])c1cccc(CCl)c1
Potency [1]: inactive | Potency [2]: inactive | Potency [3]: inactive | Potency [4]: inactive | Potency [5]: inactive | Potency [6]: inactive | Potency [7]: inactive | Potency [8]: inactive | Potency [9]: inactive | Potency [10]: inactive | Potency [11]: inactive | Potency [12]: inactive | Potency [13]: inactive | Potency [14]: inactive | Potency [15]: inactive | Potency [16]: inactive

C=CCN1CC[C@]23c4c5ccc(O)c4O[C@H]2C(=O)CC[C@@]3(O)[C@H]1C5
Potency [1]: inactive | Potency [2]: inactive | Potency [3]: inactive | Potency [4]: inactive | Potency [5]: inactive | Potency [6]: inactive | Potency [7]: inactive | Potency [12]: inactive | Potency [13]: inactive | Potency [14]: inactive | Potency [17]: inactive | Potency [15]: inactive | Potency [16]: inactive

CCCCn1cc[n+](C)c1.[Cl][Fe-]([Cl])([Cl])[Cl]
Potency [1]: inactive | Potency [2]: inactive | Potency [3]: inactive | Potency [4]: inactive | Potency [5]: inactive | Potency [7]: inactive | Potency [8]: inactive | Potency [9]: inactive | Potency [10]: inactive | Potency [11]: inactive | Potency [12]: inactive | Potency [13]: inactive | Potency [14]: inactive | Potency [17]: inactive | Potency [15]: inactive | Potency [16]: inactive

CN(C)C(=S)[S-].CN(C)C(=S)[S-].[Cu+2]
Potency [1]: 297 nM (active) | activity change [2]: 5.57% [at 11.8 µM, hits give high values] | activation [3]: 0.935% [at 15.8 µM] | activation [4]: 0.103% [at 11.8 µM] | activity change, negative = cytotoxicity [5]: -25.4% [at 13.5 µM] | activity, negative = inhibition [8]: 13.6% [at 12.7 µM] | activation [9]: 16.6% [at 15.9 µM] | activity, negative = inhibition [10]: -2.33% [at 12.6 µM] | activation [11]: 0.767% [at 15.8 µM] | activity change, negative = inhibition [13]: -106% [at 18.9 µM] | activity change, negative = inhibition [14]: 0.898% [at 19 µM] | activation [15]: 0.949% [at 19 µM] | activity change, negative = inhibition [16]: 2.62% [at 18.9 µM]

Cc1cc(OC(=O)N(C)C)nn1C(=O)N(C)C
Potency [1]: inactive | Potency [2]: inactive | Potency [3]: inactive | Potency [4]: inactive | Potency [5]: inactive | Potency [6]: inactive | Potency [7]: inactive | Potency [8]: inactive | Potency [9]: inactive | Potency [10]: inactive | Potency [11]: inactive | Potency [12]: inactive | Potency [13]: inactive | Potency [14]: inactive | Potency [15]: inactive

CCCSP(=S)(OCC)Oc1ccc(SC)cc1 (stereo not drawn)
Potency [1]: inactive | Potency [2]: inactive | Potency [3]: inactive | Potency [4]: inactive | Potency [7]: inactive | Potency [18]: inactive | Potency [8]: inactive | Potency [9]: inactive | Potency [11]: inactive | Potency [12]: inactive | Potency [13]: inactive | Potency [14]: inactive | Potency [17]: inactive | Potency [15]: inactive | Potency [16]: inactive

CCOP(=S)(OCC)SCCS(=O)(=O)CC
Potency [1]: inactive | Potency [2]: inactive | Potency [3]: inactive | Potency [4]: inactive | Potency [5]: inactive | Potency [6]: inactive | Potency [7]: inactive | Potency [9]: inactive | Potency [10]: inactive | Potency [11]: inactive | Potency [12]: inactive | Potency [13]: inactive | Potency [14]: inactive | Potency [17]: inactive | Potency [15]: inactive | Potency [16]: inactive

O.O.O.O.O.O.O.O=S(=O)([O-])[O-].[Co+2]
Potency [1]: inactive | Potency [2]: inactive | Potency [3]: inactive | Potency [4]: inactive | Potency [5]: inactive | Potency [6]: inactive | Potency [7]: inactive | Potency [9]: inactive | Potency [10]: inactive | Potency [11]: inactive | Potency [12]: inactive | Potency [13]: inactive | Potency [15]: inactive | Potency [16]: inactive
